Here are results for eight compounds from PubChem BioAssay (Tox21).

SMILES strings stand for the structures. Values without a mark were called inactive. Inconclusive results are not listed. Active and inactive are the calls of the source. Unless noted, calls follow the shape of the full dose curve.

For experiment [1], the target named is Gonadotropin-releasing hormone receptor (Homo sapiens) (UniProt P30968). The experiment is described as follows: Human gonadotropin-releasing hormone receptor (GnRHR) small molecule agonists, calcium flux assay in GnRHR-HEK293 cells (AID 1920063). Also: nearly all actives have a fitted effect of over 35% in size. Also: potency is read from the fitted curve at half-maximal effect. In short, it runs like this: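 Compounds dissolved in DMSO are pin-transferred onto dye-loaded GnRHR-HEK293 cells, which were seeded 18 h before at 37 C/5% CO2. Calcium signal is read as fluorescence intensity at 1 s intervals for 3 min.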
Background: A change in cytosolic calcium serves as a functional read-out for many receptors and channels.

Experiment [2] addresses KiSS-1 receptor (Homo sapiens) (UniProt Q969F8). The experiment is described as follows: Human kisspeptin (KISS1R) small molecule agonists, calcium flux assay in KISS1R-HEK293 cells (AID 1920064; active = well fitted activation curve with a large enough effect in the repeat runs). The gist of the method:
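Cell line: HEK293, stable human KISS1R. Dye loading 1 h at 37 C after 18 h culture. Read: kinetic fluorescence, 480/540 nm, 3 min at 1 s intervals.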

A short description of experiment [3]: G protein-coupled receptor (GPCR) small molecule agonists, calcium flux assay: HEK293 wild type cell line counter screen (AID 1920065). Also: potency is read from the fitted curve at half-maximal effect. In short, it runs like this: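 Tox21 10K compounds, 15 concentrations each in triplicate, pin-transferred in DMSO onto dye-loaded cells; kinetic read at 480/540 nm for 3 min, 1 s intervals.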
Experiment [4] in a line: p53 small molecule agonists, cell-based qHTS assay with human liver microsomes (AID 1963577).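 Also: p53 response element beta-lactamase reporter cells with liver microsomes plus NADPH.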 The gist of the method: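 With metabolic activation: human liver microsomes (0.5 mg/mL final) plus NADPH (0.5 mg/mL final) added alongside compounds to p53RE-bla cells; 16 h 37 C exposure; beta-lactamase read by LiveBLAzer fluorescence.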
The nature of experiment [5]: p53 small molecule agonists, cell-based qHTS assay with rat liver microsomes (AID 1963578). The gist of the method: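 Metabolic activation by rat liver microsomes and NADPH, each 0.5 mg/mL final, added right after compounds to p53RE-bla reporter cells (4,000/well, plated 5 h earlier). 16 h at 37 C, then LiveBLAzer substrate for 2 h at room temperature in the dark; fluorescence read-out.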

The nature of experiment [6]: p53 small molecule agonists, cell-based qHTS assay with human liver microsomes: qHTS cell viability counter screen (AID 1963579). Also: nearly all actives have a fitted effect of over 45% in size. In short, it runs like this: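 Metabolic activation used human liver microsomes and NADPH, both 0.5 mg/mL final, over 16 hours at 37 C on p53RE-bla cells (4,000/well). Cytotoxicity measured by CellTiter-Glo luminescence, 30 min at room temperature.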

Experiment [7] addresses D(2) dopamine receptor (Homo sapiens) (UniProt P14416). The experiment is described as follows: Dopamine D2 receptor (DRD2) small molecule agonists, cell-based qHTS assay (AID 1963594). Also: nearly all actives have a fitted effect of over 35% in size. The gist of the method: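 HEK293 cells stably expressing human DRD2, pre-treated with PDE inhibitor Ro20-1724 (0.1 mM final) and compound 10 min at room temperature, then stimulated with NKH477 (200nM […]) for 30 min. cAMP read by HTRF (665/620 nm).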
In general terms: In qHTS, concentration-response curves come from the screen itself.

For experiment [8] the target is unchanged. The experiment is described as follows: Dopamine D2 receptor (DRD2) small molecule antagonists, cell-based qHTS assay (AID 1963595; active = well fitted inhibition curve with a large enough effect in the signal ratio in the repeat runs, with a control signal flat; the % refers to the signal ratio). The gist of the method: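 Readout: HTRF cAMP, cAMP-d2 competing with cellular cAMP for anti-cAMP cryptate, read after 1 h. Cells: DRD2-HEK293. Conditions: 0.1 mM Ro20-1724, 12 nM quinpirole, 200 nM NKH477, 30 min RT.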
Experiment [9] in a line: p53 small molecule agonists, cell-based qHTS assay with rat liver microsomes: qHTS cell viability counter screen (AID 1963580). Also: nearly all actives have a fitted effect of over 45% in size. Also: potency is read from the fitted curve at half-maximal effect. The gist of the method: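 After the beta-lactamase ratio was read, CellTiter-Glo was added to the same wells and luminescence measured at 30 min; cells had been treated 16 h at 37 C with compounds, rat liver microsomes and NADPH (0.5 mg/mL final each).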

Experiment [10] in a line: p53 small molecule agonists, cell-based qHTS assay: qHTS cell viability counter screen (AID 1963581). Also: nearly all actives have a fitted effect of over 45% in size. The gist of the method: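 ATP content measured by luminescence in HCT-116 p53RE-bla cells treated 16 h at 37 C, same wells as the reporter screen.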
Experiment [11] concerns the target Beta-2 adrenergic receptor (Homo sapiens) (UniProt P07550). The experiment is described as follows: Adrenergic beta2 receptor (ADRB2) small molecule antagonists, cell-based qHTS assay (AID 1963592). Also: series mostly up to about 92 µM; nearly all actives have a fitted effect of over 50% in size. In short, it runs like this: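 Assay format: CHO-ADRB2 cells, 18-20hr seeding at 37C/5% CO2, then compound plus 1nM isoproterenol agonist mix for 0.5hr RT. Homogeneous time-resolved fluorescence cAMP detection after 1hr, expressed as 665/615 nm ratio.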

Experiment [12] has the same target. The experiment is described as follows: Adrenergic beta2 receptor (ADRB2) small molecule agonists, cell-based qHTS assay (AID 1963593).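 Also: CHO cells stably overexpressing human ADRB2.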 The gist of the method:
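CHO cells stably over-expressing ADRB2 were plated overnight at 37C, then dosed with compounds plus a stimulation mix containing 100uM IBMX and 25uM Ro-20-1724 for 0.5hr at room temperature. cAMP was measured by HTRF competition, 1hr.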

Experiment [13] in a line: p53 small molecule agonists, cell-based qHTS assay (AID 1963582; active = well fitted activation curve with a large enough effect in the signal ratio in the repeat runs, not every such curve was filed as active; the % refers to the signal ratio). The gist of the method: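 16 h compound exposure (37 C) of p53 response element–bla cells, preceded by 5 h recovery at 37 C/5% CO2; read-out via LiveBLAzer B/G FRET substrate, 2 h RT, fluorescence intensity.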
Experiment [14] deals with 5-hydroxytryptamine receptor 2A (Homo sapiens) (UniProt P28223). The experiment is described as follows: 5-hydroxytryptamine receptor 2A (HTR2A) small molecule antagonists, cell-based qHTS assay (AID 1963586). Also: nearly all actives have a fitted effect of over 45% in size. Also: potency is read from the fitted curve at half-maximal effect. In short, it runs like this:
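CHO cells stably expressing human HTR2A were plated for 18 h at 37 C, then loaded with calcium dye for 1 h. Compounds were preincubated 5 min at room temperature before DOI (4 nM solution) was added. Kinetic fluorescence was read for 3 min.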

The target of experiment [15] is Muscarinic acetylcholine receptor M1 (Homo sapiens) (UniProt P11229). The experiment is described as follows: Cholinergic receptor muscarinic 1 (CHRM1) small molecule antagonists, cell-based qHTS assay (AID 1963588). Also: nearly all actives have a fitted effect of over 40% in size. Also: potency is read from the fitted curve at half-maximal effect. The gist of the method: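 Compounds were tested at 15 concentrations in three independent runs. Dye-loaded CHRM1-CHO cells were exposed 5 min at room temperature before stimulation by acetylcholine added at 50nM. Intracellular calcium was read kinetically on FDSS for 3 min.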

The target is the same in experiment [16]. The experiment is described as follows: Cholinergic receptor muscarinic 1 (CHRM1) small molecule agonists, cell-based qHTS assay (AID 1963589). Also: nearly all actives have a fitted effect of over 35% in size. In short, it runs like this:
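Homogeneous fluorescence calcium flux, agonist mode. Human M1-expressing CHO cells; compound dosed at 15 concentrations, three independent runs; signal sampled every 1 sec.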

A short description of experiment [17]: cAMP Responsive Elements (CRE) small molecule agonists, cell-based qHTS assay (AID 1963590). The gist of the method: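 HEK 293T cells stably bearing CRE-bla were plated at 2,000 cells per well and rested 18 h. Compounds, positive controls or DMSO were added for 3 h at 37 C. LiveBLAzer B/G substrate was then loaded for 2 h at room temperature.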
Experiment [18] is described as follows: cAMP Responsive Elements (CRE) small molecule antagonists, cell-based qHTS assay (AID 1963591; active = well fitted inhibition curve with a large enough effect in the signal ratio in the repeat runs, not every such curve was filed as active; the % refers to the signal ratio; also: potency is read from the fitted curve at half-maximal effect). The gist of the method:
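First, CRE-bla HEK293T cells settled 18 h at 37 C. Next, compound and 0.25 uM final NKH477 were applied for 3 h. Last, LiveBLAzer B/G substrate was loaded for 2 h at room temperature.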

For experiment [19], the target named is 5-hydroxytryptamine receptor 2A (Homo sapiens) (UniProt P28223). The experiment is described as follows: 5-hydroxytryptamine receptor 2A (HTR2A) small molecule agonists, cell-based qHTS assay (AID 1963587). Also: nearly all actives have a fitted effect of over 30% in size. Also: potency is read from the fitted curve at half-maximal effect. The gist of the method: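 CHO cells stably expressing human HTR2A, plated 18 h, loaded with calcium dye 1 h at 37 C. Agonist mode: compounds added and intracellular calcium fluorescence recorded kinetically for 2 min at 1 sec intervals.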
% is scaled to controls: 0 for no effect and ±100 for the full control effect.

Chain of D(2) dopamine receptor (Homo sapiens) (P14416 whole entry, looked up): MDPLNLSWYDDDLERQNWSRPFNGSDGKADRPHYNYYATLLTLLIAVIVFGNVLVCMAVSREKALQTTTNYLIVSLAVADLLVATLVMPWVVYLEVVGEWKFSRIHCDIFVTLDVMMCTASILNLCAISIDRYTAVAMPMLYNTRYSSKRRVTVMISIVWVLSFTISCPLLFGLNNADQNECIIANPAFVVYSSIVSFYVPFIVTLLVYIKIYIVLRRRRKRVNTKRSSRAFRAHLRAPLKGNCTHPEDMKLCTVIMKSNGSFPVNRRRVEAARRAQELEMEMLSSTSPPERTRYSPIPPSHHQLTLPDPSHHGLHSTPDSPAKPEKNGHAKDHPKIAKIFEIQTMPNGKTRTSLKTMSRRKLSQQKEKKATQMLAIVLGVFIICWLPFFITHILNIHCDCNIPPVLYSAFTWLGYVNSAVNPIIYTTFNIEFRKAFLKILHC
Chain of Gonadotropin-releasing hormone receptor (Homo sapiens) (P30968 whole entry, looked up): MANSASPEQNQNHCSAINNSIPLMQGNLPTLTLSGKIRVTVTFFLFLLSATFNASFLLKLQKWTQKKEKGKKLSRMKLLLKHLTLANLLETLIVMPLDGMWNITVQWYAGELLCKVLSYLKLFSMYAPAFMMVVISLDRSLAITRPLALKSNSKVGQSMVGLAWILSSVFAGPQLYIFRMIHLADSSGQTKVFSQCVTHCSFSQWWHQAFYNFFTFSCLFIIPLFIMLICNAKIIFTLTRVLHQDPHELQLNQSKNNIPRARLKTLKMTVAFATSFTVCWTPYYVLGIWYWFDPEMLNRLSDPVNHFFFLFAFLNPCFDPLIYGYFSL
Chain of Beta-2 adrenergic receptor (Homo sapiens) (P07550 whole entry, looked up): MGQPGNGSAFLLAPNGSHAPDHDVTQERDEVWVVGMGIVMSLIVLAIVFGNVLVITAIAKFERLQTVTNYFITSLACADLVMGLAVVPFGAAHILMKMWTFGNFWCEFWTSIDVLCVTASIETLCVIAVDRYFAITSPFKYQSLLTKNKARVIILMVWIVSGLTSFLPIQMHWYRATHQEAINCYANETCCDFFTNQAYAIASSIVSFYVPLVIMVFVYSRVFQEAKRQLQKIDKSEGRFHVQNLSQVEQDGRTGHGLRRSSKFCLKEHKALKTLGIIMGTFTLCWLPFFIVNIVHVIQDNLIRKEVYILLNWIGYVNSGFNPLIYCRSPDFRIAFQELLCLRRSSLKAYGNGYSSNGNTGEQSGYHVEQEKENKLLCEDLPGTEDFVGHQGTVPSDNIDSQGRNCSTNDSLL
Chain of 5-hydroxytryptamine receptor 2A (Homo sapiens) (P28223 whole entry, looked up): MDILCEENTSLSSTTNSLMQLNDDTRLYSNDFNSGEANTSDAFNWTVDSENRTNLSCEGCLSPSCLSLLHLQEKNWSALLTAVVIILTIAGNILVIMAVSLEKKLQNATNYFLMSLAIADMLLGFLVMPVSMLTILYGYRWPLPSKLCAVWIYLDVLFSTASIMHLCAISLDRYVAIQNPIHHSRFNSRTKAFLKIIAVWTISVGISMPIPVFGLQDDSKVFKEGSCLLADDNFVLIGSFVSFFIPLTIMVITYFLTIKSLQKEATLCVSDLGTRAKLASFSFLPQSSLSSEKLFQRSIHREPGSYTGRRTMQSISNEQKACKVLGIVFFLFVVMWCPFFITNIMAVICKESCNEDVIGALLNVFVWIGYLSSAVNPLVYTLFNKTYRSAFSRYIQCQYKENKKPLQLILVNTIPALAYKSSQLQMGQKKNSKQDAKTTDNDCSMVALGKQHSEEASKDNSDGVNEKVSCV
Chain of Muscarinic acetylcholine receptor M1 (Homo sapiens) (P11229 whole entry, looked up): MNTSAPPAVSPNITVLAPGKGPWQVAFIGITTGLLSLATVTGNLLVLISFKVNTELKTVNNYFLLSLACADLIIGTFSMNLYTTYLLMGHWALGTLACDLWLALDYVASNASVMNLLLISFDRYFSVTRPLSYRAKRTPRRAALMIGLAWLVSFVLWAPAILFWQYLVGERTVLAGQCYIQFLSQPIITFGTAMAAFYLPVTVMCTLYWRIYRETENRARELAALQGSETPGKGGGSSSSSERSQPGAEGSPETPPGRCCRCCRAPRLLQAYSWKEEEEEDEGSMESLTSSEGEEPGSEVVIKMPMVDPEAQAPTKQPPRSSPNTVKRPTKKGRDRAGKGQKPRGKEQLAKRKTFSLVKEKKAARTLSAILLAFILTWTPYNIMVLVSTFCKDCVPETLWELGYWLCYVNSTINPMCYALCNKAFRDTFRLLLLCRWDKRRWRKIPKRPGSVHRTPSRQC
Chain of KiSS-1 receptor (Homo sapiens) (Q969F8 whole entry, looked up): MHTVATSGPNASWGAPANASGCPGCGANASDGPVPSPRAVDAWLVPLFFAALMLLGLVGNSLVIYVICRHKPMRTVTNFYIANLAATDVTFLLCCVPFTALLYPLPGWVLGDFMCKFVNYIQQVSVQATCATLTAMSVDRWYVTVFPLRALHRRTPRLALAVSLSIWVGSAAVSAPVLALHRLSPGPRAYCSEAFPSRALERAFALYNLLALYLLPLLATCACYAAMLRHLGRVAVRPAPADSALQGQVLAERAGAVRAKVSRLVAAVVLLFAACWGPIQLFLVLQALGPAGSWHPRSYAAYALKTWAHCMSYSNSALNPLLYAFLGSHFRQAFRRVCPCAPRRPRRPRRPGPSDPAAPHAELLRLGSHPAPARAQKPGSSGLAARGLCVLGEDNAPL

Regarding `CCCCCCCCNC(C)C(O)c1ccc(SC(C)C)cc1` (stereo not drawn), the Potency in experiment [1] is 16.9 µM (active). Besides, the Potency result in experiment [2], in experiment [3], in [4], in [5], in experiment [6] and in experiment [7] was “inactive” in each case. In addition, in [8], the Potency entry was “inactive”.

Take `COc1ccc(CCN(C)CCCC(C#N)(c2ccc(OC)c(OC)c2)C(C)C)cc1OC` (stereo not drawn): the Potency result in experiment [1], in experiment [2], in experiment [3], in experiment [6], in [9] and in experiment [10] was “inactive” in each case. Also, the Potency result in experiment [11], in experiment [7] and in experiment [8] was “inactive” each time.

For `CN(C/C=C/C#CC(C)(C)C)Cc1cccc2ccccc12`, the Potency entry in experiment [1], in experiment [2], in experiment [3], in [6], in [9] and in experiment [10] was “inactive” in each case. Besides, the Potency result in experiment [11], in experiment [12] and in experiment [7] was “inactive” throughout.

Turning to `Brc1ccccc1-c1ccccc1`, the Potency entry in experiment [1], in [2], in experiment [3], in [5], in [6] and in experiment [9] was “inactive” in each case. Also, the Potency result in experiment [13], in experiment [15], in experiment [16], in experiment [17], in experiment [18] and in experiment [11] was “inactive” each time. Further, the Potency result in experiment [8] was “inactive”. Moreover, in [14], the Potency is 17.8 µM (active).

`[O-][n+]1ccccc1SSc1cccc[n+]1[O-]`: the activity change in experiment [1] was 17.2% [at 11.8 µM, active compounds read high]. Further, the activation in [2] is 1.71% [at 15.8 µM]; in [4], -14.9% [at 13.5 µM]; in experiment [16], 14.1% [at 15.8 µM]; in experiment [17], -1.24% [at 19 µM]; in experiment [12], 17.9% [at 19 µM]. Moreover, the Potency in experiment [3] is 4.65 µM (active); in [9], 0.547 µM (active); in [19], 9.28 µM (active). Moreover, the activity change, negative = cytotoxicity in experiment [10] was 8.83% [at 13.5 µM]. In addition, the activity, negative = inhibition in experiment [15] is 9.35% [at 12.6 µM]. The activity change, negative = inhibition is 11.4% [at 19 µM] in experiment [11] and -21.1% [at 18.9 µM] in experiment [8].

Consider `COC(=O)Nc1nc2ccc(C(=O)c3ccccc3)cc2[nH]1`, for which the Potency result in experiment [1], in experiment [2], in experiment [3], in [4], in experiment [5] and in [9] was “inactive” in each case. The Potency entry in experiment [18], in experiment [11], in experiment [7] and in experiment [8] was “inactive” each time.

`COC(=O)Nc1nc2ccc(C(=O)c3cccs3)cc2[nH]1`: the Potency entry in experiment [1], in experiment [2], in [3], in experiment [4], in experiment [5] and in experiment [9] was “inactive” each time. Besides, the Potency entry in [18], in experiment [11] and in [7] was “inactive” in each case.

Consider `O=C(c1ccccc1)c1cc(Cl)ccc1O`, for which the Potency result in [1], in experiment [2], in experiment [3], in [4], in experiment [5] and in experiment [9] was “inactive” in each case. In addition, the Potency result in experiment [10], in experiment [13], in experiment [14], in experiment [19], in [16] and in experiment [11] was “inactive” throughout. The Potency entry in experiment [7] and in experiment [8] was “inactive” each time. Moreover, the Potency in [15] was 20 µM (active); in experiment [18], 41.1 µM (active).
